Structures are written as SMILES. Results filed as inconclusive are left out. The source made the active and inactive calls. Calls follow the shape of the full dose curve.

We go through 40 compounds from PubChem BioAssay (Tox21).
% is scaled to controls: 0 for no effect and ±100 for the full control effect.

The test in a line: qHTS assay to identify small molecule antagonists of the sonic hedgehog signaling (Shh) pathway (AID 1259369). Also: nearly all actives have a fitted effect of over 45% in size. The note with it: NIH/3T3 Gli1-Luc reporter, Shh antagonist, luminescence 24 h; series mostly up to 92.4 µM; activity change, negative = inhibition: at the top concentration. The text has this:
U.S. Tox21 Program National Center for Advancing Translational Sciences [NCATS] NIH Chemical Genomics Center [NCGC] U.S. Environmental Protection Agency [EPA] National Institutes of Environmental Health Sciences [NIEHS] National Toxicology Program [NTP] U.S. Food and Drug Administration [FDA] Tox21 Assay Overview: The sonic hedgehog (Shh) pathway is essential for normal embryonic development. Dysregulation of the Shh pathway can cause severe developmental defects in organs. Therefore chemicals that interfere with the pathway are potential developmental toxicants. A cell line designated 3T3Gli1-Luc (DMB/OARSA/CFSAN/FDA, Laurel, MD), a NIH/3T3 derived clone containing stably integrated Gli1-Luc reporter is used to detect chemical interference of the Shh pathway, by changes in the expression of the firefly Luc gene under the control of the Gli1 transcriptional response element. This cell line was used to screen Tox21 libraries for identifying and prioritizing the potential developmental toxicants that interfere Shh pathway. Conditioned medium-stimulated mode was used to screen for chemicals inhibiting Shh signaling.
Tox21 Assay Protocol Summary: 3T3 Gli1-Luc cells were dispensed at 2,000 per well in 5uL of culture medium into white solid bottom 1536-well plates (Greiner Bio-One, Monroe, NC) using a Multidrop Combi (Thermo Scientific, Waltham, MA) dispenser. The assay plates were incubated at 37 C and 5% CO2 for 4hr, and then 23nL of compounds dissolved in DMSO and positive control were transferred using a Pintool station (Wako, San Diego, CA). The compound transfer was followed by the addition of 1ul conditioned medium or assay buffer using two separate tips of Flying Reagent Dispenser (FRD, Aurora Discovery, San Diego, CA). The assay plates were incubated at 37C and 5% CO2 for 24hr. For luciferase read, 4uL of Amplite Luciferase reporter gene assay reagent (AAT Bioquest, Inc. Sunnyvale, CA) was added to each well of the assay plates using FRD and incubated at room temperature for 30min. The luminescence signal was measured using a ViewLux plate reader (Perkin Elmer, Shelton, CT).
`O=S(=O)(O)CCO`: the “activity change, negative = inhibition” value is 18.1% (inactive).
On to `CC(C)COC(=O)CCCCC(=O)OCC(C)C`, for which the “activity change, negative = inhibition” value was 0% (inactive).
Next, `O=C1OC(=O)c2cc(Oc3ccc4c(c3)C(=O)OC4=O)ccc21`: 0% (inactive); `FC(F)(F)c1ccc(Cl)cc1Cl`: 33.1% (inactive).
Next, `Cc1cc(C)cc([N+](=O)[O-])c1`: 14.4% (inactive); `NC(Cc1c[nH]c2ccccc12)C(=O)O` (stereo not given): -4.98% [at 42.5 µM] (inactive).
Take `COc1ccc(N=Nc2cc(C)c(N=Nc3ccc(S(=O)(=O)O)cc3)cc2OC)cc1`: the “activity change, negative = inhibition” value was 0% (inactive).
As for `O=C(CN1CCN(Cc2ccc3c(c2)OCO3)CC1)N1c2ccccc2Sc2ccccc21`, the “activity change, negative = inhibition” value is -1.54% [at 42.5 µM] (inactive).
In the case of `CCCOC(=O)CCCCC(=O)OCCC`, the “activity change, negative = inhibition” value is -5.06% (inactive).
As to `CCCCC[Si](OCC)(OCC)OCC`, the “activity change, negative = inhibition” value is -3.4% (inactive).
In the case of `CCCCC(CC)COC(=O)c1ccccc1` (stereo not given), the “activity change, negative = inhibition” value is 13.5% (inactive).
In the case of `CCOC(=O)C(C)(C)C`, the “activity change, negative = inhibition” value is -2.51% (inactive).
Regarding `NC(=O)NNC(N)=O`, the “activity change, negative = inhibition” value was 10.5% (inactive).
Next, `CCCOCCOCCOCCO`: 7.47% (inactive); `CCCCCCCCCCCCOC(C)=O`: 6.62% (inactive); `CC(Cl)COP(=O)(OCC(C)Cl)OCC(C)Cl` (stereo not given): 0% (inactive).
`C[Si]1(C)N[Si](C)(C)N[Si](C)(C)N1`: the “activity change, negative = inhibition” value is 31.3% (inactive).
For `CCCCCCCCCCCCCCCC(=O)NCCO`, the “activity change, negative = inhibition” value was 21.3% [at 42.5 µM] (inactive).
For `CC(=O)OCCCc1ccccc1`, the “activity change, negative = inhibition” value was 18.6% (inactive).
Next, `CCC1COC(=O)O1` (stereo not given): 14.4% (inactive).
On to `CCCCOC(=O)C(C)OC(=O)CCC` (stereo not given), for which the “activity change, negative = inhibition” value is 0% (inactive).
Next, `C=CCCCCCCCCCCC`: -3.37% [at 8.39 µM] (inactive).
Next, `Nc1ccc(C(=O)OCC(O)CO)cc1` (stereo not given): 32.7% [at 42.5 µM] (inactive); `CCCCCC1Nc2cc(C(F)(F)F)c(S(N)(=O)=O)cc2S(=O)(=O)N1` (stereo not given): -5.53% [at 42.5 µM] (inactive); `O=C(Oc1ccccc1C(=O)O)c1ccccc1O`: 25.4% [at 42.5 µM] (inactive).
On to `CCN1CN(CC)CN(CC)C1`, for which the “activity change, negative = inhibition” value was 0% (inactive).
On to `NS(=O)(=O)c1cc2c(cc1Cl)NC(CC1CCCC1)NS2(=O)=O` (stereo not given), for which the “activity change, negative = inhibition” value was 0.936% [at 42.5 µM] (inactive).
In the case of `CCS(=O)(=O)CCn1c([N+](=O)[O-])cnc1C` it was -13.7% [at 42.5 µM] (inactive); in that of `C=CCOCC(O)CCl` (stereo not given), 4.46% (inactive).
Next, `O=C(O)CCNC(=O)c1ccccc1`: 16.6% [at 42.5 µM] (inactive); `Nc1ccc(S(=O)(=O)Nc2ccccn2)cc1`: 1.89% [at 42.5 µM] (inactive); `CCCCC(CC)C(=O)OC(C)C` (stereo not given): 0% (inactive).
`O=C(O)c1ccccc1C(=O)Nc1ccc(S(=O)(=O)Nc2nccs2)cc1`: the “activity change, negative = inhibition” value was 12% [at 42.5 µM] (inactive).
In the case of `C=COCCOCCOC=C` it was -3.31% (inactive).
For the compound `CCC(C)(CCC(C)C)C(=O)[O-].CCC(C)(CCC(C)C)C(=O)[O-].[Zn+2]` (stereo not given), the “activity change, negative = inhibition” value was 0% (inactive).
In the case of `CCCCC(=O)N(C)C` it was 19.1% (inactive); in that of `CCCCCC(=O)OCC`, 4.07% (inactive).
As to `NS(=O)(=O)c1cc2c(cc1Cl)NC(C(Cl)Cl)NS2(=O)=O` (stereo not given), the “activity change, negative = inhibition” value was -0.0496% [at 42.5 µM] (inactive).
Next, `Cc1cccc(C(=O)O)c1[N+](=O)[O-]`: 24.9% (inactive); `CCc1nccnc1C`: 10.7% (inactive).
